# ChEMBL document CHEMBL4513141, “CO-ADD screening of NIH (USA) - Clinical Collection” (2021)
# Measured potencies and affinities stand elsewhere.
# Experiments:
# Klebsiella pneumoniae = conditions: Concentration 20 uM; ASSAY_TEST Inhibition of Bacterial Growth; detection method Absorption (OD600); MEDIA CAMHB; plate type 384well; NBS; CORNING #3640; time 18 hr
# Candida albicans = conditions: 20 µM
# Cryptococcus neoformans = conditions: Concentration 20 uM; ASSAY_TEST Inhibition of Fungal Growth; detection method Resazurin; Absorption (OD600-OD570); plate type 384well; NBS; CORNING #3640
Structure (SMILES),Inhibition (Klebsiella pneumoniae) [%],Inhibition (Candida albicans) [%],Inhibition (Cryptococcus neoformans) [%]
CC1(C)O[C@@H]2C[C@H]3[C@@H]4CCC5=CC(=O)C=C[C@]5(C)[C@@]4(F)[C@@H](O)C[C@]3(C)[C@]2(C(=O)CO)O1 [TRIAMCINOLONE ACETONIDE],14.59,0.96,-5.82
O=S(=O)([O-])CCS.[Na+] [MESNA],6.51,4.45,1.48
CCCNC(=O)NS(=O)(=O)c1ccc(Cl)cc1 [CHLORPROPAMIDE],11.38,3.19,0
O=C(O)COCCN1CCN(C(c2ccccc2)c2ccc(Cl)cc2)CC1 (stereo not drawn) [CETIRIZINE],-1.38,3.71,-6.19
Cl.O.O=C(c1ccc(F)cc1)C1CCN(CCn2c(=S)[nH]c3ccccc3c2=O)CC1,11.14,3.36,0.24
CC(=O)O.CNC(=N)NCCC[C@H](N)C(=O)O [TILARGININE ACETATE],-3.72,2.96,-3.5
CCC(=O)[N-]S(=O)(=O)c1ccc(-c2c(-c3ccccc3)noc2C)cc1.[Na+] [PARECOXIB SODIUM],7.5,3.16,-0.82
Cc1cn([C@H]2C=C[C@@H](CO)O2)c(=O)[nH]c1=O [STAVUDINE],14.08,2.99,0.51
CC(C)(C)NC(=O)[C@H]1CC[C@H]2[C@@H]3CC[C@H]4NC(=O)C=C[C@]4(C)[C@H]3CC[C@]12C [FINASTERIDE],-7.24,0.68,-1.89
Cc1ccsc1C(=CCCN1CCC[C@@H](C(=O)O)C1)c1sccc1C.Cl [TIAGABINE HYDROCHLORIDE],9.25,1.98,-3.18
C[n+]1ccccc1/C=N/O.[Cl-] [PRALIDOXIME CHLORIDE],15.84,0.76,-2.73
OCCN(CCO)c1nc(N2CCCCC2)c2nc(N(CCO)CCO)nc(N3CCCCC3)c2n1 [DIPYRIDAMOLE],2.81,2.59,5.59
Cl.O=C(O)/C=C/c1ccc(Cn2ccnc2)cc1,3.67,3.2,-5.32
Nc1ccc(S(=O)(=O)c2ccc(N)cc2)cc1 [DAPSONE],5.01,-0.53,0.91
CCCNC(C)C(=O)Nc1ccccc1C.Cl (stereo not drawn) [PRILOCAINE HYDROCHLORIDE],10.6,2.91,-8.37
Cc1cccc(CCN2CCC(C(=O)c3ccc(NS(C)(=O)=O)cc3)CC2)n1.Cl.Cl,0.58,2.81,-8.23
CCC1(c2ccccc2)C(=O)NCNC1=O [PRIMIDONE],7.75,2.22,0.81
COc1ccccc1OCC(O)CN1CCN(CC(=O)Nc2c(C)cccc2C)CC1.Cl.Cl (stereo not drawn) [RANOLAZINE HYDROCHLORIDE],1.09,1.45,-5.35
CCC(C)(C)/N=C(\NC#N)Nc1cccnc1,-0.95,3.82,-26.21

Structure (SMILES),Inhibition (Klebsiella pneumoniae) [%],Inhibition (Candida albicans) [%],Inhibition (Cryptococcus neoformans) [%]
O.OC[C@H]1O[C@@H](n2cnc3c(NC4CCCC4)nc(Cl)nc32)[C@@H](O)C1O (stereo partly drawn),3.81,1.81,-4.95
COc1cc(/C=C/c2ccc(O)cc2)cc(OC)c1 [PTEROSTILBENE],7.46,3.65,-0.34
CC(=O)O.CC(C)C[C@H](NC(=O)[C@@H](COC(C)(C)C)NC(=O)[C@H](Cc1ccc(O)cc1)NC(=O)[C@H](CO)NC(=O)[C@H](Cc1c[nH]c2ccccc12)NC(=O)[C@H](Cc1c[nH]cn1)NC(=O)[C@H]1CCC(=O)N1)C(=O)N[C@H](CCCNC(=N)N)C(=O)N1CCC[C@@H]1C(=O)NNC(N)=O,2.33,2.52,-3.07
NC(=O)N1c2ccccc2C=Cc2ccccc21 [CARBAMAZEPINE],5.59,4.45,-2.39
O=C(O)c1cc(/N=N/c2ccc(S(=O)(=O)Nc3ccccn3)cc2)ccc1O [SULFASALAZINE],2.94,8.72,5.13
Cl.O=C1[C@H]2CCCC[C@H]2C(=O)N1CCCCN1CCN(c2nsc3ccccc23)CC1,9.66,2.33,-7.18
Cc1ccc(-c2cc(C(F)(F)F)nn2-c2ccc(S(N)(=O)=O)cc2)cc1 [CELECOXIB],10.55,2.46,0.77
Nc1ccc2cn[nH]c2c1,2.93,4.22,6.83
CCCOc1ccc(C(=O)OCCN(CC)CC)cc1N.Cl [PROPARACAINE HYDROCHLORIDE],1.6,0.55,2.64
Cc1occc(=O)c1O [MALTOL],10.28,4.42,-2.15
Cc1cccc(CN2CCN(C(c3ccccc3)c3ccc(Cl)cc3)CC2)c1.Cl.Cl (stereo not drawn),10.89,1.13,-13
Cc1onc(-c2ccccc2)c1-c1ccc(S(N)(=O)=O)cc1 [VALDECOXIB],13.38,1.13,0.76
CCOC(=O)[C@H](CCc1ccccc1)N[C@H]1CCc2ccccc2N(CC(=O)O)C1=O.Cl [BENAZEPRIL HYDROCHLORIDE],6.08,3.12,0.84
CC(=O)OCC(=O)[C@@]1(O)CC[C@H]2[C@@H]3CCC4=CC(=O)CC[C@]4(C)[C@H]3C(=O)C[C@@]21C [CORTISONE ACETATE],12.5,1.99,-0.31
CC(N)C12CC3CC(CC(C3)C1)C2.Cl (stereo not drawn) [RIMANTADINE HYDROCHLORIDE],8.19,2.89,-3.72
Br.Br.O=C1CC2(CCCC2)CC(=O)N1CCNCC1COc2ccccc2O1 (stereo not drawn),12.27,3.99,-1.27
COC(=O)CCc1ccc(OCC(O)CNC(C)C)cc1.Cl (stereo not drawn) [ESMOLOL HYDROCHLORIDE],3.48,1.99,-7.33
C#C[C@]1(O)CC[C@H]2[C@@H]3CCC4=Cc5oncc5C[C@]4(C)[C@H]3CC[C@@]21C [DANAZOL],2.6,6.36,0.96
CN(C)c1nc(N(C)C)nc(N(C)C)n1 [ALTRETAMINE],4.59,4.65,-7.07

Structure (SMILES),Inhibition (Klebsiella pneumoniae) [%],Inhibition (Candida albicans) [%],Inhibition (Cryptococcus neoformans) [%]
O=C1c2c(O)cc(O)cc2O[C@H](c2ccc(O)c(O)c2)[C@H]1O [(+)-TAXIFOLIN],12.56,3.72,-3.68
Cc1cccc(C)c1OCC(C)N.Cl (stereo not drawn) [MEXILETINE HYDROCHLORIDE],13.5,3.72,-0.12
O=C(O)CCc1nc(-c2ccccc2)c(-c2ccccc2)o1 [OXAPROZIN],16.28,18.9,-4.51
CC(C)(C)C(O)/C=C/c1ccc2c(c1)OCO2 (stereo not drawn) [STIRIPENTOL],6.61,4.55,2.5
COc1ccc([C@@H]2Sc3ccccc3N(CCN(C)C)C(=O)[C@@H]2OC(C)=O)cc1.Cl [DILTIAZEM HYDROCHLORIDE],11.57,4.02,1.8
CCS(=O)(=O)CCn1c([N+](=O)[O-])cnc1C [TINIDAZOLE],6.48,4.29,-11.27
CCC(CO)NCCNC(CC)CO (stereo not drawn),10.98,2.36,-1.69
C[C@]12CC[C@@H]3c4ccc(O)cc4CC[C@H]3[C@@H]1CC[C@@H]2O [ESTRADIOL],5.27,5.91,-4.05
NS(=O)(=O)c1cc2c(cc1Cl)NCNS2(=O)=O [HYDROCHLOROTHIAZIDE],14.61,2.05,-7.59
CS(=O)(=O)O.Cc1c(O)cccc1C(=O)N[C@@H](CSc1ccccc1)[C@H](O)CN1C[C@H]2CCCC[C@H]2C[C@H]1C(=O)NC(C)(C)C [NELFINAVIR MESYLATE],0.71,0.96,-18.17
CCc1cc(C(N)=S)ccn1 [ETHIONAMIDE],13.14,1.99,-7.71
OCc1cc(C(O)CNCCCCCCOCCCCc2ccccc2)ccc1O (stereo not drawn) [SALMETEROL],16.35,5.42,-8.37
CCCC1O[C@@H]2C[C@H]3[C@@H]4CCC5=CC(=O)C=C[C@]5(C)[C@H]4[C@@H](O)C[C@]3(C)[C@]2(C(=O)CO)O1 (stereo partly drawn) [BUDESONIDE],10.57,2.59,-1.35
CCOC(=O)c1ccc(OC(=O)CCCCCN=C(N)N)cc1.CS(=O)(=O)O,15.95,3.2,-7.27
CC[C@]1(O)C[C@@H]2CN(CCc3c([nH]c4ccccc34)[C@@](C(=O)OC)(c3cc4c(cc3OC)N(C=O)[C@H]3[C@@](O)(C(=O)OC)[C@H](OC(C)=O)[C@]5(CC)C=CCN6CC[C@]43[C@@H]65)C2)C1.O=S(=O)(O)O,3.74,2.01,-7.42
O=C1CCC(N2C(=O)c3ccccc3C2=O)C(=O)N1 (stereo not drawn) [THALIDOMIDE],3.28,3.62,-0.8
O=C1N[C@H](C(=O)O)CS1 [PROCYSTEINE],8.75,3.85,-5.5
CCCc1c(OCCCCc2nnn[nH]2)ccc(C(C)=O)c1O [TOMELUKAST],5.45,4.49,3.29
